Screen size: about 1,900 compounds; about 40 (2%) showed an effect of 50% or more. The sample as a whole holds a higher share of strong results than the screen did.
Molecular target: human SGLT1 (hSGLT1) (human, UniProt P13866)
Experiment: primary screen, percent of control activity; higher = less effect of the substance
Parameters: single well
Conditions: 50 µM
Experimental: Two days before the assay, CHO‐wild type and CHO‐hSGLT1 cells were seeded in maintenance medium at 25 000 cells/well in clear‐bottom black 96‐well cell culture plates. Before the assay, cells were washed 3 times with 150 μL/well D‐glucose free DMEM with 0.3% (w/v) BSA. Library compounds at 50 μmol/L (singlicate) prepared in D‐glucose free DMEM with 160 μmol/L 1‐NBD‐glucose and 0.3% (w/v) BSA and negative controls (triplicate) were added at 100 μL/well and placed in a humidified incubator at 37°C with 5% CO2 for 90 minutes. Next, cells were washed 3 times with DMEM with 0.3% (w/v) BSA (150 μL/well). Care was taken to remove all medium after the last wash. Finally, 1‐NBD‐glucose was extracted from the cells by adding 10 μL/well isopropanol and orbital shaking for 5 minutes at 600 rpm, followed by incubation in the dark for 30 minutes. Fluorescence was measured on a Tecan Infinite M200 Microplate Reader (Tecan, Männedorf, Switzerland) with excitation at 445 nm and emission at 525 nm. The amount of 1‐NBD‐glucose taken up by the CHO‐wild type or CHO‐hSGLT1 cells in the presence or absence of test compounds was interpolated from 1‐NBD‐glucose calibration standards. The background uptake by CHO‐wild type was subtracted from the uptake by CHO‐hSGLT1. Background corrected uptake with test compound was expressed as a percentage of corrected uptake without test compound.

Sequence of human SGLT1 (hSGLT1) (P13866 whole entry, looked up): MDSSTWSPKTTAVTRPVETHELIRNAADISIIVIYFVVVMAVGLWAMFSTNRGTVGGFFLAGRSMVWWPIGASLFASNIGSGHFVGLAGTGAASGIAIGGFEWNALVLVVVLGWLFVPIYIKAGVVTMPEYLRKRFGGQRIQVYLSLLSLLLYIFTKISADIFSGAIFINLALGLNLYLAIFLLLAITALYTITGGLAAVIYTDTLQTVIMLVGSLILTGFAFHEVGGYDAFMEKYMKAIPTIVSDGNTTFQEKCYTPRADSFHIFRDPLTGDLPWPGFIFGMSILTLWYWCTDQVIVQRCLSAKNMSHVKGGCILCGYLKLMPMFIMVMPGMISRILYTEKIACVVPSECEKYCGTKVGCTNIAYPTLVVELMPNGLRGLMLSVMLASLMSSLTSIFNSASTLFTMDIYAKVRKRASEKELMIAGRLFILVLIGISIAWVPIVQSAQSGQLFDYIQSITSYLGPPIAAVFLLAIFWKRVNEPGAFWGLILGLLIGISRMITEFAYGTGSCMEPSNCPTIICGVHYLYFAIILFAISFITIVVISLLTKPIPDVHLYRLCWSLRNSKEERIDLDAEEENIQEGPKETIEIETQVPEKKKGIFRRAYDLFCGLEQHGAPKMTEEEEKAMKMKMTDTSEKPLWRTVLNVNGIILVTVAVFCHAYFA

SMILES	NORMALIZED SGLT1 ACTIVITY (%)
CC(C)CCCC(C)C1CCC2C3CC(=O)[C@H]4C[C@@H](O)CC[C@]4(C)C3CC[C@]12C (some centres unmarked)	107
CC(C)=CCCC1(C)C=Cc2c(O)c3c(c(CC=C(C)C)c2O1)OC12C(=CCCC1C(C)(C)O[C@@]2(C/C=C(\C)C(=O)O)C(=O)O)C3=O (some centres unmarked)	39
CC(C)CC(N(C)C)C1(c2ccc(Cl)cc2)CCC1.Cl (centres unmarked)	28
O=C(O[C@@H]1Cc2c(O)cc(O)cc2O[C@@H]1c1cc(O)c(O)c(O)c1-c1c([C@H]2Oc3cc(O)cc(O)c3C[C@H]2OC(=O)c2cc(O)c(O)c(O)c2)cc(O)c(O)c1O)c1cc(O)c(O)c(O)c1	99
C[C@H](COc1ccccc1)N[C@H](C)[C@H](O)c1ccc(O)cc1.Cl	119
CC1(C)Oc2ccc3ccc(=O)oc3c2CC1O (centres unmarked)	159
O=[N+]([O-])c1ccc(O)c([N+](=O)[O-])c1	145
Cc1cccc(C)c1NC(=O)C1CCCCN1C.Cl (centres unmarked)	83
COc1cc2ccc(=O)oc2c(OC)c1OC	257
ClC1=C(Cl)C2(Cl)C3C(Cl)C=CC3C1(Cl)C2(Cl)Cl (centres unmarked)	57
O=C(O)c1cc2cc(Cl)ccc2[nH]1	238
C[C@]12CCC(=O)C=C1CCC1C2CC[C@@]2(C)C1CC[C@@H]2O (some centres unmarked)	98
COc1ccc(C[C@H](N)C(=O)N[C@@H]2[C@@H](CO)OC(n3cnc4c(N(C)C)ncnc43)[C@@H]2O)cc1.Cl.Cl (some centres unmarked)	116
C[C@@H]1C(=O)O[C@H]2[C@H]1CC[C@@]1(C)C=CC(=O)[C@@]3(C)O[C@@]213	96
COC(=O)[C@]1(C)CCC[C@]2(C)c3ccc(C(C)C)cc3C(=O)CC12 (some centres unmarked)	89
C[C@H]1[C@H](C)CC[C@]2(C(=O)O)CC[C@]3(C)C(=CC[C@@H]4[C@@]5(C)CC[C@H](O)C(C)(C)[C@@H]5CC[C@]43C)[C@H]12	84
Cn1nnnc1SCC1=C(C(=O)[O-])N2C(=O)C(NC(=O)C(O)c3ccccc3)C2SC1.[Na+] (centres unmarked)	150
COc1ccc(C(=O)c2ccccc2)c(O)c1	26
CC(C)=CCC[C@](C)(O)C1CC=C(C)CC1 (some centres unmarked)	99
COC(=O)c1c(OC)cc2c(c1C)Oc1c(Cl)c(O)c(Cl)c(C)c1C(=O)O2	520
COc1cc(OC)c2c(=O)c(-c3ccccc3)coc2c1	336
CCCCN1CCCCC1C(=O)Nc1c(C)cccc1C.Cl (centres unmarked)	42
O=[N+]([O-])O[C@H]1CO[C@H]2[C@@H]1OC[C@H]2O[N+](=O)[O-]	100

SMILES	NORMALIZED SGLT1 ACTIVITY (%)
CCCCC[C@H]1C(=O)O[C@H](C)[C@H](NC(=O)c2cccc(NC=O)c2O)C(=O)O[C@@H](C)[C@@H]1OC(=O)CC(C)C	220
O=C1CN(/N=C/c2ccc([N+](=O)[O-])o2)C(=O)N1	159
CCCn1c(=O)c2nc(C3CCCC3)[nH]c2n(CCC)c1=O	180
COC(=O)CC1C(C)(C)C(OC(C)=O)[C@@H]2[C@@H](OC(C)=O)[C@]34O[C@@]2(O)[C@]1(C)C3CC[C@]1(C)C4=CC(=O)O[C@H]1c1ccoc1 (some centres unmarked)	94
CCOP(=S)(OCC)SCSCC	47
CN(C)CC/C=C1\c2ccccc2Sc2ccc(Cl)cc21.Cl	87
O=C1C=CC(=C(c2ccc(O)cc2)c2ccc(O)cc2)C=C1	78
COc1cc(S(C)=O)ccc1-c1nc2cccnc2[nH]1 (centres unmarked)	237
CS(=O)(=O)O.OC(CCN1CCCCC1)(c1ccccc1)c1ccccc1	101
CN[C@@H]1[C@@H](O)C(OC2[C@@H](N)C[C@@H](N)[C@H](O[C@H]3O[C@H](C(C)O)[C@@H](O)[C@H](O)[C@H]3N)[C@H]2O)OC[C@]1(C)O.O=S(=O)(O)O.O=S(=O)(O)O (some centres unmarked)	82
COc1ccc2c(c1)OC/C(=C\c1ccc(OC)c(O)c1)C2=O	140
CCCCCCCCCc1ccc(O)cc1	107
COc1c2c(cc3c1OCO3)CC[N+](C)=C2.[Cl-]	98
CN[C@@H](C)[C@@H](O)c1ccccc1.Cl	120
CN(C)CCCN1c2ccccc2Sc2ccc(Cl)cc21	60
CSc1ccc2c(c1)C(N1CCN(C)CC1)Cc1ccccc1S2.O=C(O)/C=C\C(=O)O (centres unmarked)	115
CNC(C)[C@H](O)c1ccccc1.Cl (some centres unmarked)	106
O=C(O)c1cc(O)ccc1O	145
CC(=O)O[C@@H]1CC2C(C)(C)C(=O)C3OC3[C@]2(C)C2CC[C@@]3(C)[C@H](c4ccoc4)OC(=O)C4OC43[C@@]21C (some centres unmarked)	138
CCCCC1C(=O)N(c2ccccc2)N(c2ccc(O)cc2)C1=O (centres unmarked)	109
CC(C)CCCC(C)[C@H]1CCC2C3C(=O)C=C4C[C@@H](O)CC[C@]4(C)C3CC[C@@]21C (some centres unmarked)	95
COC(=O)C1[C@H]2C[C@H]3c4[nH]c5ccccc5c4CCN3C[C@@H]2CC[C@@H]1O.Cl (some centres unmarked)	120
O=C(O)c1cc(O)c2ccccc2n1	97

SMILES	NORMALIZED SGLT1 ACTIVITY (%)
Cn1c(=O)[nH]c2ncn(C)c2c1=O	164
Oc1c(Cl)c(Cl)c(Cl)c(Cl)c1Cl	622
OCCN1CCN(CCCN2c3ccccc3Sc3ccc(Cl)cc32)CC1	17
Cc1ccc(N(CC2=NCCN2)c2cccc(O)c2)cc1.Cl	62
NC(Cc1c[nH]cn1)C(=O)Nc1ccc2ccccc2c1 (centres unmarked)	153
CCCc1nc2c(C)cc(-c3nc4ccccc4n3C)cc2n1Cc1ccc(-c2ccccc2C(=O)O)cc1	171
CN1CCC(=C2c3ccccc3Sc3ccccc32)CC1.O=C(O)/C=C\C(=O)O	36
CC(=O)O[C@@H]1c2c(ccc3ccc(=O)oc23)OC(C)(C)[C@@H]1OC(=O)CC(C)C	51
C[C@@H]1CC[C@@]2(NC1)O[C@H]1C[C@H]3C4CC=C5C[C@@H](O)CC[C@]5(C)C4CC[C@]3(C)C1[C@@H]2C (some centres unmarked)	109
CC(=O)/C(=C\c1ccccc1)CC(=O)O	142
COc1cc2c(cc1O)C(Cc1ccc(O)cc1)N(C)CC2 (centres unmarked)	89
CC(=O)[O][Hg][c]1ccccc1	4
C=C1C(C2(C)C=CC(=O)C(C)(C)C2CC(=O)OC)CC[C@@]2(C)[C@H](c3ccoc3)OC(=O)C3OC132 (some centres unmarked)	86
CN(C)C(=O)Oc1ccc[n+](C)c1.[Br-]	105
ClC1=C(Cl)C2(Cl)C3C4CC(C5OC45)C3C1(Cl)C2(Cl)Cl (centres unmarked)	136
COC(=O)[C@@]1(C)CCC[C@]2(C)c3ccc(O)c(C(C)C)c3CCC12 (some centres unmarked)	138
CC(C)=CCCC1(C)C=Cc2c(O)c3c(c(CC=C(C)C)c2O1)OC12C(=CC4CC1C(C)(C)OC2(C/C=C(/C)C(=O)O)C4O)C3=O (centres unmarked)	174
CCN1CCCC(OC(=O)C(c2ccccc2)c2ccccc2)C1.Cl (centres unmarked)	90
CN1CCN(CC/C=C2/c3ccccc3Sc3ccc(S(=O)(=O)N(C)C)cc32)CC1	116
CCCCCCc1ccc(O)cc1O.Nc1c2ccccc2nc2ccccc12	383
COC(=O)Nc1nc2ccc(S(=O)c3ccccc3)cc2[nH]1 (centres unmarked)	125
O=C1c2ccccc2C(=O)C1c1ccccc1	111
N#Cc1ccc2c(c1)N(CCCN1CCC(O)CC1)c1ccccc1S2	75

SMILES	NORMALIZED SGLT1 ACTIVITY (%)
CC(=O)O[C@H]1CC[C@@]2(C)C(C[C@@H](OC(C)=O)[C@@]3(C)C4=CC(=O)O[C@@H](c5ccoc5)[C@]4(C)CCC23)C1(C)C (some centres unmarked)	358
CC(=O)[C@H]1CCC2C3CCC4=CC(=O)CC[C@]4(C)C3CC[C@@]21C (some centres unmarked)	38
CC1(C)C(=O)C=C[C@@]2(C)C1=C(O)C(=O)[C@]1(C)C2CC[C@@]2(C)[C@H](c3ccoc3)C[C@H]3O[C@]321 (some centres unmarked)	45
CC(=O)OCC(=O)[C@H]1CC[C@H]2[C@@H]3CCC4=CC(=O)CC[C@]4(C)[C@H]3CC[C@]12C	114
Cl.OC(CCN1CCCC1)(c1ccccc1)C1CCCCC1 (centres unmarked)	45
CC(=O)Oc1cc2c(c(C)c1OC(C)=O)CC1OC13[C@@]2(C)CC[C@@]1(C)C2C[C@](C)(C(=O)O)CC[C@]2(C)CC[C@]31C (some centres unmarked)	204
CN(C)CCC=C1c2ccccc2CCc2ccccc21.Cl	59
CCCCC(CC)CNC(=N)NC(=N)NCCCCCCNC(=N)NC(=N)NCC(CC)CCCC.Cl.Cl (centres unmarked)	36
CC(=O)O[C@@H]1CC2C(C)(C)CCC(=O)[C@]2(C)C2CC[C@@]3(C)[C@H](c4ccoc4)OC(=O)C4OC43[C@@]21C (some centres unmarked)	126
C#CCN(C)Cc1ccccc1.Cl	134
CCCCC1=NC2(CCCC2)C(=O)N1Cc1ccc(-c2ccccc2-c2nnn[nH]2)cc1	117
Cl.OC(CCN1CCCCC1)(c1ccccc1)C1CCCCC1 (centres unmarked)	69
CC1(C)C2CC(=O)O[C@@]3(C)C4=CC(=O)O[C@@H](c5ccoc5)[C@]4(C)CCC3[C@@]2(C)C=C[C@H]1O (some centres unmarked)	132
C[N+](C)(C)CCO.[Cl-]	97
Oc1c(Cl)cc(Cl)c(Cl)c1Cc1c(O)c(Cl)cc(Cl)c1Cl	-43
CC(=O)O[C@@](C)(CCC=C(C)C)C1CC=C(C)CC1 (some centres unmarked)	112
CC(C)=CCOc1c2occc2cc2ccc(=O)oc12	161
Cl.Nc1c(Br)cc(Br)cc1CNC1CCC(O)CC1 (centres unmarked)	99
O=C(Cn1ccnc1[N+](=O)[O-])NCCO	119
CC(CN(C)C)CN1c2ccccc2CCc2ccccc21.O=C(O)/C=C\C(=O)O (centres unmarked)	51
